# Reference: PubChem BioAssay (NCATS)
# Inconclusive results are not listed. The source made the active and inactive calls. Unless noted, calls follow the shape of the full dose curve.
# Experiments:
# [1] = molecular target: Bile acid receptor (Homo sapiens) (UniProt Q96RI1); experiment: qHTS assay for small molecule agonists of farnesoid X receptor signaling (AID 588527); details: HEK293T FXR-UAS-bla, beta-lactamase ratio, 16 h; activation: stronger effect = higher value;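 also: series mostly up to about 77 µM; 0% = vehicle basal and 100% = reference agonist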
# Method in brief: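 Agonist-mode beta-lactamase reporter in GeneBLAzer FXR-UAS-bla HEK293T cells, titration up to 92 uM, 16 h exposure at 37 C, CCF4 fluorescence. Response scaled to DMSO (0%) and 100 uM chenodeoxycholic acid (100%), then Hill-fitted for EC50 and efficacy.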
# [2] = molecular target: Peroxisome proliferator-activated receptor delta (Homo sapiens) (UniProt Q03181); experiment: qHTS assay for small molecule agonists of peroxisome proliferator-activated receptor delta signaling (AID 588534);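 also: 0% = DMSO basal wells and 100% = positive control agonist at 10 µM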
# Method in brief: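 Reporter cells were plated and held 5 hrs at 37 C before compounds were added. After 18 hrs at 37 C, CCF4 dye was loaded for 2 hrs at RT and fluorescence measured.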
# [3] = molecular target: Cytochrome P450 3A4 (Homo sapiens) (UniProt P08684); experiment: qHTS Assay for Activators of Cytochrome P450 3A4 (AID 885; active = well fitted curve in the direction sought with a large enough effect; an effect the other way counts as inactive or inconclusive; also: nearly all actives have a fitted effect of over 65% in size)
# Method in brief: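 Signal was normalized against complete inhibition by 57 uM ketoconazole. The reaction used 20nM CYP3A4 with 25uM Luciferin-PPXE, 10-min compound preincubation and a 60-min NADPH-supported step at RT.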
# [4] = Cell Viability - LYMP2-003 (AID 965; active = well fitted curve in the direction sought with a large enough effect; an effect the other way counts as inactive or inconclusive;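 also: potency is read from the fitted curve at half-maximal effect; cells exposed to compounds for 24 h before reading; nearly all actives have a fitted effect of over 50% in size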)
# Method in brief: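 Human lymphoblastoid LYMP2-003 cells, 2500/well, exposed to compounds for 24 h at 37 C in complete medium. Viability read as intracellular ATP by CellTiter-Glo luminescence; AC50 from Hill-equation fits of qHTS concentration-response data.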
# [5] = Cell Viability - LYMP2-005 (AID 967; active = well fitted curve in the direction sought with a large enough effect; an effect the other way counts as inactive or inconclusive; also: potency is read from the fitted curve at half-maximal effect)
# Method in brief: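 Human lymphoblastoid LYMP2-005 cells, 2,500 per well in complete medium, rested 5 h at 37C then compound-treated 24 h at 37C. Intracellular ATP read by CellTiter-Glo luminescence after 30 min at room temperature; AC50 from Hill-equation fits of concentration-response data.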
# [6] = molecular target: Peroxisome proliferator-activated receptor gamma (Homo sapiens) (UniProt P37231); experiment: qHTS assay for small molecule agonists of peroxisome proliferator-activated receptor gamma signaling (AID 588536; active = well fitted curve in the direction sought with a large enough effect in the signal ratio, with a control signal flat, not every such curve was filed as active; the % refers to the signal ratio;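 also: 0% = DMSO basal wells and 100% = rosiglitazone at 2 µM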)
# Method in brief: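 Ratiometric blue/green fluorescence (405 nm excitation; 460 and 530 nm emission) from CCF4-loaded HEK293 reporter cells serves as signal. Exposure to test compounds lasts 16 h at 37 C in medium containing 1% charcoal/dextran-treated serum.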
# [7] = molecular target: Vitamin D3 receptor (Homo sapiens) (UniProt P11473); experiment: qHTS assay for small molecule agonists of vitamin D receptor signaling (AID 588543);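 also: 0% = DMSO basal and 100% = reference agonist control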
# Method in brief: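 VDR-UAS-bla HEK293T cells, 2000/well, 2% charcoal-stripped FBS; compound titration 16 h at 37 C; CCF4 beta-lactamase ratio read. Normalized to 50 nM 1-alpha,25-dihydroxyvitamin D3 (100%) and DMSO; Hill fit gives EC50, efficacy.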
# [8] = qHTS assay for small molecule activators of the p53 signaling pathway (AID 651743; active = well fitted activation curve with a large enough effect in the signal ratio, not every such curve was filed as active; the % refers to the signal ratio; also: potency is read from the fitted curve at half-maximal effect); details: HCT-116 p53RE-bla, beta-lactamase FRET ratio, 16 h; activation: stronger effect = higher value
# Method in brief: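 p53RE-bla HCT-116 cells with a stably integrated beta-lactamase reporter under p53 response elements were plated, rested 5 hours at 37 C/5% CO2, then exposed to compounds in DMSO for 16 hours at 37 C. LiveBLAzer B/G FRET substrate was read after 2 hours at room temperature.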
# [9] = qHTS assay for small molecule activators of the nuclear factor-kappa B (NF-kB) signaling pathway (AID 651749; active = well fitted activation curve with a large enough effect in the signal ratio; the % refers to the signal ratio; also: series mostly up to about 77 µM; % of control where 0% means no effect); details: NF-kB-bla ME-180 cells, beta-lactamase FRET ratio, 16 h; activation: stronger effect = higher value
# Method in brief: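 ME-180 cells stably carrying a beta-lactamase reporter under an NF-kB response element were exposed to compound or DMSO vehicle for 16 hr at 37C, 5% CO2. Pathway activation was read by FRET, since reporter expression disrupts FRET.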
# [10] = qHTS assay for environmental chemicals that activate the Aryl hydrocarbon Receptor (AhR) signaling pathway (AID 651777; active = well fitted curve in the direction sought with a large enough effect; an effect the other way counts as inactive or inconclusive; also: % of control where 0% means no effect; nearly all actives have a fitted effect of over 15% in size); details: 1A2-DRE human hepatoma cells, luciferase, 24 h; activation: stronger effect = higher value
# Method in brief: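 Human hepatoma 1A2-DRE cells, stably carrying a dioxin response element and CYP1A2 promoter driving luciferase, were exposed to compounds for 24 hr at 37 C and 5% CO2. Luciferase signal was then read after 30 min One-Glo at room temperature.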
# [11] = molecular target: Peroxisome proliferator-activated receptor alpha (Homo sapiens) (UniProt Q07869); experiment: qHTS assay for small molecule agonists of the peroxisome proliferator-activated receptor alpha (PPARalpha) signaling pathway (AID 651778; active = well fitted curve in the direction sought with a large enough effect; an effect the other way counts as inactive or inconclusive; also: % of control where 0% means no effect); details: PathHunter PPARalpha complementation, chemiluminescence, 6 h; max response: stronger effect = higher value
# Method in brief: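 Cells plated at 2,000/well and held overnight at 37 C, 5% CO2, then compound added by pin tool for 6 hr; after PathHunter detection reagent and 60 min at room temperature, chemiluminescence from enzyme complementation was read.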
# [12] = qHTS assay for cell viability of HEK293 cells (AID 743288; active = well fitted curve in the direction sought with a large enough effect; an effect the other way counts as inactive or inconclusive; also: % is scaled to controls: 0 for no effect and ±100 for the full control effect; nearly all actives have a fitted effect of over 50% in size); details: ATP luminescence (CellTiter-Glo), 18 h; max response: stronger effect = lower value
# Method in brief: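 Parental HEK293 cells, 2,000 per well, preincubated at least 5 h at 37 C, then exposed to compounds in DMSO for 18 h at 37 C. Viability by CellTiter-Glo ATP luminescence after 30 min at room temperature.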
# [13] = qHTS assay for small molecule antagonists of peroxisome proliferator-activated receptor delta signaling (AID 588535; active = well fitted inhibition curve with a large enough effect in the signal ratio, with a control signal flat, not every such curve was filed as active; the % refers to the signal ratio;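 as to max response: cells co-treated with a PPAR-delta agonist as stimulator during compound exposure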); details: HEK293T PPARd-UAS-bla, beta-lactamase FRET ratio, 18 h; 460 nm channel
# Method in brief: (§1)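 GeneBLAzer PPAR-delta-UAS-bla HEK293T cells in medium with 2% charcoal/dextran FBS were preincubated 5 hrs at 37 C, then given compounds, incubated 18 hrs at 37 C, and read by CCF4 beta-lactamase fluorescence; IC50 from Hill fits.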
# [14] = molecular target: Peroxisome proliferator-activated receptor delta (Homo sapiens) (UniProt Q03181); experiment: as above
# Method in brief: as §1
# [15] = qHTS assay for small molecule agonists of retinoid X receptor alpha signaling (AID 588544); details: HEK293T RXRa-UAS-bla, beta-lactamase reporter, 18 h; 530 nm emission;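 as to activation: 0% = DMSO basal wells and 100% = reference agonist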
# [16] = molecular target: Retinoic acid receptor RXR-alpha (Homo sapiens) (UniProt P19793); experiment: as above
# [17] = molecular target: Thyroid hormone receptor beta (Homo sapiens) (UniProt P10828); experiment: qHTS assay for small molecule agonists of thyroid hormone receptor beta signaling (AID 588545);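 also: 0% = DMSO only and 100% = 10 nM T3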
# Method in brief: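 Efficacy and EC50 values derive from Hill fits of qHTS titration data, normalized to 10 nM T3 and DMSO-only wells. HEK 293 reporter cells were stimulated for 18 hrs at 37 C, with beta-lactamase activity measured by CCF4 fluorescence.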
# [18] = molecular target: Thyroid hormone receptor beta (Homo sapiens) (UniProt P10828); experiment: qHTS assay for small molecule antagonists of thyroid hormone receptor beta signaling (AID 588547; active = well fitted inhibition curve with a large enough effect in the signal ratio, with a control signal flat, not every such curve was filed as active; the % refers to the signal ratio;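 also: cells stimulated with 0.4 nM T3 agonist during compound exposure; series mostly up to about 77 µM; % is scaled to controls: 0 for no effect and ±100 for the full control effect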); details: TR-UAS-bla HEK293, beta-lactamase ratio, antagonist mode, 18 h
# Method in brief: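 TR-UAS-bla GripTite HEK293 cells in 2% charcoal/dextran FBS medium were preincubated 4 h at 37 C, given compound (0.59 nM to 92 uM) plus 0.4 nM T3 (final) for 18 h, then CCF4 for 2 h at RT; Hill fit gave IC50.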
# [19] = qHTS assay for small molecule agonists of the antioxidant response element (ARE) signaling pathway measured by Nrf2-dependant transcriptional activity (AID 720636; active = well fitted curve in the direction sought with a large enough effect in the repeat runs; an effect the other way counts as inactive or inconclusive; also: % of control where 0% means no effect)
# Method in brief: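 ARE-luc HepG2 cells carrying an Nrf2-responsive luciferase reporter were plated in medium with 1% dialyzed FBS, left 6 hr at 37 C to attach, then exposed to compound for 16 hr. Luciferase luminescence was read after ONE-Glo addition.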
# [20] = qHTS assay for small molecule agonists of the antioxidant response element (ARE) signaling pathway measured by Nrf2-dependant transcriptional activity - cell viability counter screen (AID 720653; active = well fitted curve in the direction sought with a large enough effect in the repeat runs; an effect the other way counts as inactive or inconclusive; also: % is scaled to controls: 0 for no effect and ±100 for the full control effect); details: ARE-bla HepG2 viability, CellTiter-Glo ATP luminescence, 16 h; max response: stronger effect = lower value
# Method in brief: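 ARE-bla HepG2 cells (2,000/well) rested 5 hrs at 37C/5% CO2, then exposed to compounds in DMSO for 16 hrs. Viability was read in the same wells as intracellular ATP by luminescence, 30 min at room temperature after reagent addition.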
# [21] = qHTS assay for cell viability of the p53RE-bla HCT-116 cell line (AID 743292; active = well fitted curve in the direction sought with a large enough effect; an effect the other way counts as inactive or inconclusive; also: % is scaled to controls: 0 for no effect and ±100 for the full control effect; nearly all actives have a fitted effect of over 55% in size)
# Method in brief: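 CellSensor p53RE-bla HCT-116 cells, 4,000/well, preincubated 5 h at 37 C, then exposed to compounds in DMSO for 16 h at 37 C. Viability read as CellTiter-Glo luminescence (intracellular ATP) after 30 min at room temperature.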
# [22] = molecular target: Nuclear receptor subfamily 1 group I member 2 (Rattus norvegicus) (UniProt Q9R1A7); experiment: qHTS assay for small molecule activators of the rat pregnane X receptor (rPXR) signaling pathway (AID 651751; call rule not given here; also: 0% is about no effect); details: rPXR reporter cells, luciferase (One-Glo), 24 h
# Nuclear receptor subfamily 1 group I member 2 (Rattus norvegicus), sequence (Q9R1A7 whole entry, looked up): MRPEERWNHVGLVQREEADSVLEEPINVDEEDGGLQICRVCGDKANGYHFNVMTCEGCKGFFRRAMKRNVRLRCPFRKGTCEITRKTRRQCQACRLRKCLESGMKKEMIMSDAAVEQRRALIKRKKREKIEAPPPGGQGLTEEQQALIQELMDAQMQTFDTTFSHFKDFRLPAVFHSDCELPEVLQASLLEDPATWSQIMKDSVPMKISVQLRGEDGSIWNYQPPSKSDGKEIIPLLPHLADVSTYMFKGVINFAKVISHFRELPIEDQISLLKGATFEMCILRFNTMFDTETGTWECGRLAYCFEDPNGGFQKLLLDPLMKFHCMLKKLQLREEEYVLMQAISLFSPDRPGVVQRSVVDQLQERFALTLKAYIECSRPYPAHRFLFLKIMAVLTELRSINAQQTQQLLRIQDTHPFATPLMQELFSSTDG
# Peroxisome proliferator-activated receptor delta (Homo sapiens), sequence (Q03181 whole entry, looked up): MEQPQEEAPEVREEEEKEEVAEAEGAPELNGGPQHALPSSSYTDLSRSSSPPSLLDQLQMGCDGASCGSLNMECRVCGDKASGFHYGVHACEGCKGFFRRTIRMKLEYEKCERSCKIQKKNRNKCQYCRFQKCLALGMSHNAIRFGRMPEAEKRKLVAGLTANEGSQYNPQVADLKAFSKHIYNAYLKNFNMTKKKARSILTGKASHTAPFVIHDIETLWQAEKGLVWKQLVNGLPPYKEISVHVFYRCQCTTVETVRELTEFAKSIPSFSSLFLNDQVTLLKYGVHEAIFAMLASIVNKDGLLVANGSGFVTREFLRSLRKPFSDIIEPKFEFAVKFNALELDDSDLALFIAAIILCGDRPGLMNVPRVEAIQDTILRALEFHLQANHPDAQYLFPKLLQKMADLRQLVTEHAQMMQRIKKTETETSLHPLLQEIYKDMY
# Bile acid receptor (Homo sapiens), sequence (Q96RI1 whole entry, looked up): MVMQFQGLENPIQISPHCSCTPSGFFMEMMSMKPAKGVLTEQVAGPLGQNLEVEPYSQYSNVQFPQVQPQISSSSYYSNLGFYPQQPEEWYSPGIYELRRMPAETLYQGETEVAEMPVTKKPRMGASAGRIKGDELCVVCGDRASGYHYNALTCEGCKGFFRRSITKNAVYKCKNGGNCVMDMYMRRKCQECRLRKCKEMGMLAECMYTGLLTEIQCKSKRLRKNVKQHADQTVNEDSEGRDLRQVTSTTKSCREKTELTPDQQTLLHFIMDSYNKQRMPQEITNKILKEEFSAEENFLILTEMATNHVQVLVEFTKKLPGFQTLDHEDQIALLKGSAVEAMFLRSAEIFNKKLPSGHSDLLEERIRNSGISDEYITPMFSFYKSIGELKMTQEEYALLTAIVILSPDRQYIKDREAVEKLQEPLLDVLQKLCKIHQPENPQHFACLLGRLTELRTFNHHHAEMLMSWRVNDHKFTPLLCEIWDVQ
# Thyroid hormone receptor beta (Homo sapiens), sequence (P10828 whole entry, looked up): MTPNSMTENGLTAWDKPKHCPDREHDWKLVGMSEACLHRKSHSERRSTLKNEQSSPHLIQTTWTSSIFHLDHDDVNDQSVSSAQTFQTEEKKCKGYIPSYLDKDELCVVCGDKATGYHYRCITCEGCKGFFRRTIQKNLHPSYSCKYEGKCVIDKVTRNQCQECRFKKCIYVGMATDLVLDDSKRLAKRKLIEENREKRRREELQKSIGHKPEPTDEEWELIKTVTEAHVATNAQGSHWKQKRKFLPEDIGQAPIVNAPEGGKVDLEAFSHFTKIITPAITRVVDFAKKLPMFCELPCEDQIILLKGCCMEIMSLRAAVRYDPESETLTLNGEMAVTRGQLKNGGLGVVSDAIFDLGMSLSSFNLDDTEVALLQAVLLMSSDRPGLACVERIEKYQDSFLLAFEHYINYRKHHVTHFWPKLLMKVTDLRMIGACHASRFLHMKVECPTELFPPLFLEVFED
# Peroxisome proliferator-activated receptor alpha (Homo sapiens), sequence (Q07869 whole entry, looked up): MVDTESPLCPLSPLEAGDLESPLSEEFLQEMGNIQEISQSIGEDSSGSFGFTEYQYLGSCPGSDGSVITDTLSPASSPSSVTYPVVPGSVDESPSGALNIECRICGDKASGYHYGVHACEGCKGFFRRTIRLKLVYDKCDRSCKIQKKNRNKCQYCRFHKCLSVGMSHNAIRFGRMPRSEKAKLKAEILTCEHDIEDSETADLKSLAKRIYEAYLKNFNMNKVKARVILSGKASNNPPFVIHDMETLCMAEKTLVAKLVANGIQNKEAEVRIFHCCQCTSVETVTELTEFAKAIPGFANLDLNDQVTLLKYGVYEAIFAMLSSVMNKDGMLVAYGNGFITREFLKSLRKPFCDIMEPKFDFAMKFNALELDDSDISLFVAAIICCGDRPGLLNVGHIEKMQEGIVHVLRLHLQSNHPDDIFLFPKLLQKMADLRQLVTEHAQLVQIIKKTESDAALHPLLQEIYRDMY
# Vitamin D3 receptor (Homo sapiens), sequence (P11473 whole entry, looked up): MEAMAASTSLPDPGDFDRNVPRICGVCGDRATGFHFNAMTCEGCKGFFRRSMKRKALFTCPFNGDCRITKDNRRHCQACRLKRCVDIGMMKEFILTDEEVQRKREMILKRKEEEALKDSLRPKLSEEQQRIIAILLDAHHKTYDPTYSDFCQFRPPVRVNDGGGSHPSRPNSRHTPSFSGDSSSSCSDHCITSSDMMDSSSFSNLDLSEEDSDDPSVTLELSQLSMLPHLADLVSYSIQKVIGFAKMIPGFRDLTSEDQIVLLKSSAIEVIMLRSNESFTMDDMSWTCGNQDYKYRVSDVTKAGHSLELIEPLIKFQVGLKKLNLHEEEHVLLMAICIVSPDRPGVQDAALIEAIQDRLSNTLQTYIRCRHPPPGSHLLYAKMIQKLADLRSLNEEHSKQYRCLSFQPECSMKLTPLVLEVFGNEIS
# Cytochrome P450 3A4 (Homo sapiens), sequence (P08684 whole entry, looked up): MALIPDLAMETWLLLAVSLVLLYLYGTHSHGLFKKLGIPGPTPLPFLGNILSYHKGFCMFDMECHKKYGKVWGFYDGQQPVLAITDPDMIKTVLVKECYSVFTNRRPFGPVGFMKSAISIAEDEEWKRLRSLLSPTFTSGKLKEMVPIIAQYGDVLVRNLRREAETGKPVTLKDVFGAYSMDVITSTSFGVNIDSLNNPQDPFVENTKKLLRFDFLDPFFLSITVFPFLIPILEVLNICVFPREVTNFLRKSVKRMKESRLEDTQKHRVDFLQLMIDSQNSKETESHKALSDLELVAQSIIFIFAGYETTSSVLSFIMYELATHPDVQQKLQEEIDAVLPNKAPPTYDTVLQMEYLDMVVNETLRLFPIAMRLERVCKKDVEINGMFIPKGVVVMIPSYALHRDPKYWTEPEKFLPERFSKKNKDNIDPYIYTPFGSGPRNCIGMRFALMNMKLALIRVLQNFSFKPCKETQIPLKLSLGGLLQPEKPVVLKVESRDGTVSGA
# Retinoic acid receptor RXR-alpha (Homo sapiens), sequence (P19793 whole entry, looked up): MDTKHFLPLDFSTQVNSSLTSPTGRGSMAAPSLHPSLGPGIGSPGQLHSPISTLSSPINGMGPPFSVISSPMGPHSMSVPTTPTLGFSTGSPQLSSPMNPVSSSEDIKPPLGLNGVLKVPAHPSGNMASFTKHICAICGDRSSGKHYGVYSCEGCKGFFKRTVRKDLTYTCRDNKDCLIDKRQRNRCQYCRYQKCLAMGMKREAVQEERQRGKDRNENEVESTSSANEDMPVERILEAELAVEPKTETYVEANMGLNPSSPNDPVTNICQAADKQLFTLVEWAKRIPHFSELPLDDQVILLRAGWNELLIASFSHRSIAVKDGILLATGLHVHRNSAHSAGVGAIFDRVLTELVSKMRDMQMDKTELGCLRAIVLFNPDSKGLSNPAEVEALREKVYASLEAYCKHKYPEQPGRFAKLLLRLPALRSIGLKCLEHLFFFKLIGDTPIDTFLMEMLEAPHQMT
# Peroxisome proliferator-activated receptor gamma (Homo sapiens), sequence (P37231 whole entry, looked up): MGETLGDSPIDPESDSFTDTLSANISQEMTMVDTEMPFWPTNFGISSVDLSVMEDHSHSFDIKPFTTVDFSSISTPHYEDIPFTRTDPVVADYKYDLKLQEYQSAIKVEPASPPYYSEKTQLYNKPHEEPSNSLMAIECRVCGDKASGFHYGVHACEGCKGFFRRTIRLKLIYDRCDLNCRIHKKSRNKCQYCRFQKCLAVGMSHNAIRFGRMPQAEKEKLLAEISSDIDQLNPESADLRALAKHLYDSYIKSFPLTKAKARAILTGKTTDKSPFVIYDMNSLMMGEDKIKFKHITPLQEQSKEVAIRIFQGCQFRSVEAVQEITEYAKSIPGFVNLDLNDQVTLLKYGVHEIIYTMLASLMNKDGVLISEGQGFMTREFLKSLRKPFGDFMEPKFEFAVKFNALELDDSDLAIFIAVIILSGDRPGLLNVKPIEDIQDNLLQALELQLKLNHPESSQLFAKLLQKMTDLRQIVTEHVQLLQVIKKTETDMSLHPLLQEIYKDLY
structure (smiles),measurement,setting,value
Cc1ccc(C(=O)O)cc1,activation,[1],-1.14% (inactive)
same,outcome,[2],inactive
Nc1ccc(-c2ccc(N)c(O)c2)cc1O,Potency,[3],inactive
same,Potency,[4],50.1 µM (active)
same,Potency,[5],50.1 µM (active)
same,activation,[1],-0.21% (inactive)
same,outcome,[2],inactive
CCCCC(CC)COP(=O)(OCC(CC)CCCC)OCC(CC)CCCC (stereo not given),Potency,[3],inactive
same,activation,[1],-0.972% (inactive)
same,outcome,[2],inactive
Cc1ccc(-c2c(Cl)nc(C#N)n2S(=O)(=O)N(C)C)cc1,activation,[1],4.98% (inactive)
same,Potency,[6],inactive
same,outcome,[7],inactive
same,Potency,[8],28.2 µM (active)
same,activation,[9],2.86% (inactive)
same,activation,[10],12.8% (inactive)
same,max response,[11],15.7% (inactive)
same,max response,[12],-15.9% (inactive)
CCOP(=O)(OCC)Oc1ccc([N+](=O)[O-])cc1,activation,[1],2.69% (inactive)
same,outcome,[2],inactive
same,max response,[13],-45.6%
same,Potency,[14],inactive
same,outcome,[7],inactive
same,max response,[15],-4.35%
same,Potency,[16],inactive
same,Potency,[17],inactive
same,activity change % (negative = inhibition),[18],-16.8% (inactive)
same,activation,[9],0.546% (inactive)
same,activation,[10],0.386% (inactive)
same,max response,[11],-2.58% (inactive)
same,Potency,[19],inactive
same,max response,[20],-9.88% (inactive)
same,max response,[12],-2.61% (inactive)
same,Potency,[21],inactive
same,max response,[22],3.26% (inactive)
